Data on 52 compounds can be found in PubChem BioAssay AID504834 (National Center for Advancing Translational Sciences (NCATS), 2011).

Where “and” joins values, the source holds several entries; their conditions need not be identical. Equal values may be shown once. About 22,000 (6.9%) of roughly 320,000 compounds were called active. About 27% were inconclusive and are not listed. Calls follow the shape of the dose curve; as a rule, active = well fitted inhibition curve with a large enough effect; inconclusive = small, poorly fitted or top-dose-only effect, or another doubt; inactive = no such curve, though single readings can be large or run the other way. The entries come from a sample that favours actives as a whole. More than one record can exist for a structure, and the calls need not agree.
% is scaled to controls: 0 for no effect and ±100 for the full control effect; potency is read from the fitted curve at half-maximal effect.

The nature of the assay: Primary qHTS for delayed death inhibitors of the malarial parasite plastid, 96 hour incubation. As to conditions: P. falciparum luciferase reporter growth; series mostly up to 28.7 µM; activity change, negative = inhibition: at the top concentration. Put shortly:
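Plates of compound plus infected erythrocytes (2% hematocrit, 0.05% parasitemia final) incubate 96 hours, 37 C, 5% CO2. Detection reagent added; reduced luminescence from the parasites' luciferase reporter flags inhibition.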
Background: qHTS replaces the single test concentration by a dilution series.
On to `Cn1c2c(c(=O)n(C)c1=O)C(c1cccc(F)c1)C(C#N)=C(N)O2` (configuration not stated), for which the “activity change, negative = inhibition” value is 21.7% (inactive).
For the compound `COc1ccc(NC(=O)Nc2ccc3nsnc3c2)cc1`, the “activity change, negative = inhibition” value is 57.4% (inactive).
Take `O=C(O)c1ccccc1CSc1nc2ccccc2s1`: the “activity change, negative = inhibition” value was 58.7% (inactive).
As to `Cc1ccc2nc(N3C(=O)C(O)=C(C(=O)c4ccco4)C3c3cccc(O)c3)sc2c1` (configuration not stated), the Potency is 9.28 µM (active).
`CCOc1ccc(C(CC(=O)O)NC(=O)Cc2ccccc2)cc1OC` (configuration not stated): the “activity change, negative = inhibition” value was 31.4% (inactive).
As for `O=C(CN1CCN(c2ccccc2)CC1)Nc1ccc(F)cc1`, the “activity change, negative = inhibition” value was 10.7% (inactive).
On to `CCN(CC(=O)NCc1ccc(Cl)cc1)C(=O)c1c(C)noc1C`, for which the “activity change, negative = inhibition” value was -14.3% (inactive).
Turning to `Cc1ccc(C23CC4CC(CC(C(=O)NCC(=O)O)(C4)C2)C3)cc1`, the “activity change, negative = inhibition” value was -2.65% (inactive).
On to `COc1ccc(NC(=O)C2C3CCC(O3)C2C(=O)O)cc1OC` (configuration not stated), for which the “activity change, negative = inhibition” value was 0.311% (inactive).
For `COc1ccc(-c2cc(=O)oc3cc(OCC(=O)N(C)C4CCS(=O)(=O)C4)ccc23)cc1` (configuration not stated), the “activity change, negative = inhibition” value was -4.86% (inactive).
Same read-out and setting: for `O=C(NC1CCCCC1)C1CCC(CNS(=O)(=O)c2ccccc2)CC1` (configuration not stated) the value was 17% (inactive).
With `Cc1ccc(OCC(=O)N2CCN(C(=O)c3cccnc3)CC2)cc1`, the “activity change, negative = inhibition” value is 477% (inactive).
On to `COc1ccc(C(=O)N2CCCC(C(=O)c3ccccc3OC)C2)cc1OC` (configuration not stated), for which the “activity change, negative = inhibition” value was -26.1% (inactive).
Consider `COc1cc(C(c2c(NC(=O)c3ccco3)sc(C)c2C)N2CCOCC2)cc(OC)c1OC` (configuration not stated), for which the Potency was 3.7 µM (active).
In the case of `O=C(COc1coc(CN2CCN(c3ccccc3)CC2)cc1=O)Nc1ccccc1F`, the “activity change, negative = inhibition” value was 2.2% (inactive).
Still for that read-out and setting: in the case of `O=C(Cc1ccccc1)N1CCN(C2CCCCCC2)CC1` it was 203% (inactive).
Regarding `CCOC(=O)CCNC(=O)N1CCCC(C(=O)c2ccccc2SC)C1` (configuration not stated), the “activity change, negative = inhibition” value was -6.64% (inactive).
As for `COc1ccc(CCNC(=O)CSc2nc(C)nc3c2oc2ccccc23)cc1OC`, the Potency is 5.86 µM (active).
`Cc1ccc(NC(=O)CSc2sc3c(O)cc(=O)[nH]c3c2C#N)cc1C`: the “activity change, negative = inhibition” value was -11.5% (inactive).
Regarding `O=C1CCN(CCCc2ccccc2)CCN1CCO`, the “activity change, negative = inhibition” value was 5.15% (inactive).
In the case of `CN(CC(=O)Nc1ccccc1C(F)(F)F)C(=O)Cc1ccccc1F`, the “activity change, negative = inhibition” value was 3.57% (inactive).
For `CCCCn1c(N)c(N(CC)C(=O)c2ccccc2C(F)(F)F)c(=O)[nH]c1=O`, the “activity change, negative = inhibition” value is 14.2% (inactive).
On to `COc1ccc(NC(=O)NCc2ccc3c(c2)OCO3)c(OC)c1`, for which the “activity change, negative = inhibition” value is 83.2% (inactive).
Regarding `COc1cc(OC)c(OC)cc1CN1CCN(C(=O)c2cccc3ccccc23)CC1`, the “activity change, negative = inhibition” value is -24% (inactive).
`COc1ccc(C(=O)N2CCN(c3ncccn3)CC2)cc1S(=O)(=O)N1CCOCC1`: the “activity change, negative = inhibition” value was 29.3% (inactive).
Still for that read-out and setting: in the case of `COc1ccc(C(=O)Nc2ccc(C3(C#N)CCCC3)cc2)cc1OC` it was 45.8% (inactive).
As to `O=c1[nH]c(=O)n(-c2ccc(F)cc2)c(O)c1C=NCCN1CCCCC1`, the “activity change, negative = inhibition” value is -0.537% (inactive).
Regarding `COc1ccc(N2C(=O)NC(NS(=O)(=O)c3ccc(Cl)cc3)(C(F)(F)F)C2=O)cc1` (configuration not stated), the “activity change, negative = inhibition” value is -10.3% (inactive).
Take `Cn1ncc(Br)c1C(=O)NC1CCCC1`: the “activity change, negative = inhibition” value is 13.9% (inactive).
Regarding `COc1ccc(NC2CCCN(C(=O)c3ccncc3)C2)cc1` (configuration not stated), the “activity change, negative = inhibition” value is 8.58% (inactive).
On to `Cc1ccc(-c2nc(CS(=O)(=O)CC(=O)NCc3ccc4c(c3)OCO4)c(C)o2)cc1`, for which the Potency was 14.7 µM (active).
In the case of `CCOc1ccc(N(CC(=O)Nc2cccc(OC)c2)S(C)(=O)=O)cc1`, the “activity change, negative = inhibition” value was -19.7% (inactive).
As to `CN(C)c1ccc(C=C2C(=O)OC3(CCCC3)OC2=O)cc1`, the “activity change, negative = inhibition” value was 26.7% (inactive).
On the same count and under the same terms, in the case of `Fc1ccc(-c2csc(-c3ccc(C4SCCS4)cc3)n2)cc1F` it was 96.5% (inactive).
As to `Cc1cc2c(cc1S(=O)(=O)NCc1ccc(Cl)cc1)OCC(=O)N2`, the “activity change, negative = inhibition” value was -23.1% (inactive).
On to `Cc1cc(C)cc(NC(=O)COc2coc(CN3CCN(c4ccccc4)CC3)cc2=O)c1`, for which the “activity change, negative = inhibition” value was -27.2% (inactive).
As to `Cc1cccc(OP(=O)(Nc2c(C)n(C)n(-c3ccccc3)c2=O)Oc2cccc(C)c2)c1`, the “activity change, negative = inhibition” value was 16% (inactive).
On to `CC(C)(C)N(Cc1ccccc1)C(=O)c1ccncc1`, for which the “activity change, negative = inhibition” value is -25.4% (inactive).
In the case of `COc1ccc2[nH]c(C(=O)N/N=C/c3cc(OC)c(OC)c(OC)c3)cc2c1`, the Potency was 5.86 µM (active).
For `CC(C)(C)c1ccc(S(=O)(=O)N2CCN(C(=O)c3ccc4c(c3)C(=O)N(Cc3ccncc3)C4=O)CC2)cc1`, the “activity change, negative = inhibition” value was 1.22% (inactive).
`COc1ccc(C(CC(=O)O)NC(=O)Cc2ccccc2)cc1` (configuration not stated): the Potency is 2.94 µM (active).
For `CN1C/C(=C/c2cccs2)C(=O)/C(=C\c2cccs2)C1`, the “activity change, negative = inhibition” value is -17.4% (inactive).
Turning to `Cc1ccc(C)c(OCCC(=O)OCC(=O)c2ccc3c(c2)NC(=O)CO3)c1`, the “activity change, negative = inhibition” value is 21.2% (inactive).
On to `CCn1c(=O)c(=O)n(CC)c2cc(S(=O)(=O)N3CCc4ccccc43)ccc21`, for which the Potency was 13.1 µM (active).
As for `CCC(C(=O)NCc1cccnc1)n1nc(C)c2sc3ccccc3c2c1=O` (configuration not stated), the “activity change, negative = inhibition” value is 54.4% (inactive).
On to `Cc1ccsc1C(=O)OCC(=O)Nc1cccc(F)c1`, for which the “activity change, negative = inhibition” value was 133% (inactive).
Turning to `COc1ccccc1N=C1SCCCN1C`, the “activity change, negative = inhibition” value was -24.4% (inactive).
In the case of `NCC(O)c1ccc(O)cc1` (configuration not stated), the Potency entry was “inactive and 4.26 µM (active)”.
With `COc1ccc(C2=NOC(COC(=O)c3ccc4ccccc4n3)C2)cc1` (configuration not stated), the “activity change, negative = inhibition” value is 18.8% (inactive).
Consider `Cc1nc(C)c(C(=O)N(c2ccc(C)c(C)c2)C(C(=O)NCc2ccco2)c2ccccc2)s1` (configuration not stated), for which the Potency is 10.4 µM (active).
Still for that read-out and setting: in the case of `CCCC(O)(CCC)C(=O)NN(C(=O)CCl)c1cccc(C)c1` it was 1.04 µM (active).
Take `CC(C)Cc1nnc(NC(=O)CCC(=O)Nc2ccc3cn[nH]c3c2)s1`: the “activity change, negative = inhibition” value is 107% (inactive).
